From PubChem BioAssay AID1259343 (VanderVen Lab, College of Veterinary Medicine, Cornell …, 2017)
Hit rate of the full screen: of about 6,200 compounds, about 2,900 (47%) were called active. So high a share suggests a set chosen from earlier hits. Some of the results follow. Values without a mark were called inactive. Cut-off read from the data, not from the text of the source: active = inhibition above about 50%; inactive = the rest.

Experiment: Mycobacterium tuberculosis growth inhibition, primary screen (AID 1259343)
Details: inhibition: at 10 µM, hits give high values; outcome: 10 uM

SMILES | inhibition
O=C(/C=C/C(=O)Oc1ccccc1C(=O)O)Oc1ccccc1C(=O)O | 26.7%
COc1cc(=C2C=c3ccccc3=N2)[nH]/c1=C\c1[nH]c(C)cc1C | -5.42%
COCCCNc1ccc2c(-c3ccccc3F)noc2n1 | 76.1% (active)
Cc1cc(Br)cc(Cl)c1NC(=O)C1(C)CC1(Cl)Cl (stereo not given) | -15.4%
Cc1cc(=O)[nH]c(-n2nc(C3CC3)cc2NC(=O)c2ccc(F)cc2)n1 | 99.8% (active)
COC(=O)c1ccc(CSc2ncnc3c2nnn3Cc2ccc(F)cc2)o1 | 3.1%
CCCCCCSC1=C(C#N)C2(CCCCC2)C(C#N)C(=O)N1 (stereo not given) | 4.19%
CN(C)C(CNc1ccc(S(C)(=O)=O)cc1[N+](=O)[O-])c1ccco1 (stereo not given) | -2.26%
O=C(Nc1ccc(Cl)c(Cl)c1)c1occc1COc1ccccc1 | 32.6%
COc1ccc2cc(CN(C)C(=O)CCl)ccc2c1 | inactive
Cc1ccc(C(=O)NCc2ccc(-c3ccc(O)cc3)cc2)o1 | 40.6%
O=[N+]([O-])c1ccc(NS(=O)(=O)Cc2ccccc2)cc1 | 73.9% (active)
c1ccc2oc(-c3nnn(CC4CCCCO4)n3)cc2c1 (stereo not given) | 91% (active)
O=C(C=Cc1ccco1)Nc1sc2c(c1C(=O)O)CCCC2 | 8.18%
COc1cccc(-c2coc3c(C)c4oc(=O)c(CCC(=O)O)c(C)c4cc23)c1 | 47%
Cc1nc2ccc(N)cc2s1 | 94.6% (active)
Clc1ccc2nc(SCCC3CCCCC3)[nH]c2c1 | 23.7%
O=C(c1ccc(Cl)cc1Cl)N1CCCC(OCc2ccccc2Cl)C1 (stereo not given) | 20.5%
Brc1ccccc1-c1csc(=Nc2cccnc2)n1C1CC1 | 36.9%
Cc1ccc(S(=O)(=O)NC(=O)c2ccccc2)cc1C(C)C | 72.5% (active)
O=C(c1c(F)c(F)cc(F)c1F)N1CCC(Cc2ccc(C(F)(F)F)cc2)CC1 | 71.6% (active)
COC(C)c1ccc(-c2ccc(NC(=O)CN)c(F)c2)cc1 (stereo not given) | 70.7% (active)
CC(=O)Nc1ccc(OCc2cccc(C(F)(F)F)c2)cc1 | 57.6% (active)
Cc1ccc(-c2cc(C(F)(F)C(F)F)[nH]n2)cc1 | 86.5% (active)
O=[N+]([O-])c1ccc(NN=C2C3CC4CC2CC(O)(C4)C3)c([N+](=O)[O-])c1 | 25.5%
CC(C)c1ccc2c(c1)CCC1C(C)(C(N)=O)CCCC21C (stereo not given) | 64.3% (active)
O=C(NCC1CCCC1)c1csc(Br)c1 | 95.4% (active)

SMILES | inhibition
COc1ccc(-c2csc(-n3[nH]c(C)c(N=Nc4nccs4)c3=O)n2)cc1 | 98.8% (active)
N#Cc1ccc(NCCc2cccc(F)c2)cn1 | 36.5%
Cc1ccc(OCCN(C)Cc2nc(-c3cccc(Cl)c3)no2)cc1 | 35%
CCCN(C)c1cc(Oc2ccc(C)cc2)ncn1 | 25.2%
Fc1ccc(Oc2ccc3c(C4CC4)noc3n2)cc1 | 6.82%
CC(NCc1cn[nH]c1-c1ccc(-c2ccccc2)cc1)c1ccc(F)cc1 (stereo not given) | 83.9% (active)
COc1cccc(C(=O)N2CCC(c3nc(-c4ccc(C(F)(F)F)cc4)no3)CC2)c1 | 30.8%
COc1ccc(-c2cc(O)cc3sc(=O)oc23)cc1 | 69.8% (active)
COc1ccc(NS(=O)(=O)c2ccc(Cl)c(Cl)c2)cc1 | 86.7% (active)
CSCCC(=O)N1CCCC(C(=O)Nc2ccc(-c3cccc(F)c3)cc2)C1 (stereo not given) | 36.2%
CC(=O)Nc1ccc(OCc2cccc(F)c2)c(Cl)c1 | 85.1% (active)
Cc1cccc2c(=O)[nH]c(Cn3nnn(-c4cccs4)c3=O)nc12 | -0.78%
Cc1nn2c(-c3cccc(C(F)(F)F)c3)cc(C(=O)O)nc2c1-c1ccccc1 | 89.3% (active)
Cc1cnc(C(=O)NCCc2ccccc2C)cn1 | 94.4% (active)
O=C1NC(=S)SC1=Cc1cccc(C(F)(F)F)c1 | 14.4%
O=C(CNc1ccc(Cl)cc1F)N1CCN(c2ccccc2)CC1 | 16.7%
O=C(C1CCCC1)N1CCN(c2nc(-c3ccccc3Cl)nc3cc(Cl)ccc23)CC1 | 24.6%
N#Cc1cnc(NCc2ccc(N3CCOCC3)c(F)c2)c(Cl)c1 | 5.19%
COc1ccc(O)c(C=Nc2ccc3c(c2)OCO3)c1 | 65.5% (active)
CN(Cc1ccc(Cl)cc1)c1ccc2c(C3CC3)noc2n1 | 41.3%
CCNC(=O)CSc1nnc(-c2ccccc2)o1 | 92.3% (active)
O=S(=O)(/C=C/c1ccc(Cl)cc1)Oc1ccc(F)c(F)c1 | 92.7% (active)
CN=c1scc(-c2ccc(F)cc2)n1N=C(C)c1ccncc1 | 18.1%
O=C(CSc1ncnc2sc3c(c12)CCCC3)N1CCOCC1 | 102% (active)
Cc1ccc(C)c2[nH]c(=O)c(CCNC(=S)NCCc3ccccc3)cc12 | 51.5% (active)
Nc1c(C=C2C=C([N+](=O)[O-])C=C(Br)C2=O)c(=O)nc2sc(-c3ccccc3)nn12 | 45.7%
COc1ccc2cc(C(=O)C3CCCN(Cc4cccc(C)n4)C3)ccc2c1 (stereo not given) | 42.4%

SMILES | inhibition
CN(Cc1ccccc1)C(=O)c1ccc(Nc2nc(C(N)COCc3ccccc3)cs2)nc1 (stereo not given) | 97.6% (active)
O=C(C1CCC1)N1CCC(Cc2ccc(C(F)(F)F)cc2)CC1 | 83.6% (active)
N#Cc1cccc(C(=O)NCc2cccnc2OC2CCCC2)c1 | -4.09%
Clc1ccc(-c2csc(NCC3CCCO3)n2)c(Cl)c1 (stereo not given) | 77.3% (active)
Cc1nnc2n1N=CC=C(c1ccccc1)S2 | 54.6% (active)
CC(NC(=O)CCc1nnc(Cc2ccc(-c3ccccc3)cc2)o1)c1ccccc1 (stereo not given) | 37.7%
CC(C)(C)c1nnc(NC(=O)c2cc(C(F)(F)F)cc(C(F)(F)F)c2)s1 | 96% (active)
Cc1ccc(NCc2nsc(N(C)C)n2)c(F)c1 | 51% (active)
c1cc2c(cc1Oc1nc(CN3CCOCC3)nc3sc4c(c13)CCC4)CCC2 | 22.2%
N#Cc1ccc(COc2ccc(Br)cc2Br)cc1 | 1.7%
COC(=O)c1c(C)oc2ccc(OCC(=O)c3ccc(F)cc3)cc12 | 87.5% (active)
Fc1ccccc1-n1cc(-c2ccnc(NC3CCC3)n2)cn1 | 20.1%
COC(=O)c1c(NC(=O)c2ccccc2Br)sc(C)c1C | 88.2% (active)
c1ccc(Cc2nnc(SCc3cccc4ccccc34)o2)cc1 | 4.35%
O=C(Cc1cc(-c2ccc(F)cc2F)on1)NCCC1=CCCCC1 | 85.6% (active)
CCCc1nc2oc3cc(OC)ccc3c(=O)c2c(=O)n1CCc1ccccc1 | 4.8%
CCC(C)(C)C1CCC(=NNc2ccc([N+](=O)[O-])cc2)CC1 (stereo not given) | 74.3% (active)
CCCc1nnc(SCc2ccc(OCCC(C)C)cc2)n1N | 37.1%
COc1ccc(-n2nnc3c(SCC(=O)Nc4ccccc4)ncnc32)cc1 | 68.2% (active)
C=CCN=c1scc(-c2ccc(OC(F)F)cc2)n1N=Cc1ccc[nH]1 | 46.4%
NC(=O)C1CCN(CC(=O)Nc2oc3ccccc3c(=O)c2-c2ccccc2)CC1 | 12.8%
CN(Cc1cc(-c2ccccc2)no1)Cc1cccc2nonc12 | 27.9%
Cc1nc(-c2c[nH]c(C(=O)N(C)C3CCC(C)CC3)c2)cs1 (stereo not given) | 29.5%
O=C(O)c1ccc2c(c1)CCN2C(=O)c1cnn(-c2ccccc2)c1 | 15.4%
Cc1cc(C(C)(C)CC(C)(C)C)ccc1OCCOCC[N+](C)(C)Cc1ccccc1 | 87.5% (active)
CCCCNC(=O)CSc1nnc(-c2ccc(OCC)cc2)o1 | 81.2% (active)
CCc1ccc(C(C)NC(=O)c2ccc(S(=O)(=O)C(F)F)cc2)cc1 (stereo not given) | -35.3%

SMILES | inhibition
Cc1ccc(-n2ncc3c(C)nn(Cc4ccccc4F)c(=O)c32)c(C)c1 | 37.1%
c1cc2c(c(-c3cccc4[nH]ccc34)c1)CCNC2 | 73.2% (active)
CN(CCNC(=O)C1(C)CC1(Cl)Cl)C1CC1 (stereo not given) | -9.78%
CCN=c1scc(-c2ccc(Br)cc2)n1/N=C1\C(=O)N(C)c2ccccc21 | 20.4%
CC(C)NC(=S)NN=Cc1c(F)c(F)c(F)c(F)c1F | 82.9% (active)
OCc1ccc(Oc2ccc(Br)cc2)c(F)c1 | 94.1% (active)
CCN1CCN(c2cc3c(cc2F)c(=O)c(C(=O)O)cn3C2CC2)CC1 | 99.3% (active)
CC(C)SCC(=O)Nc1cnc2ccccc2c1 | 92.9% (active)
O=C(NCCc1ccc(Cl)s1)c1ccc(Cl)o1 | 79.6% (active)
CC(C)N(C(=O)/C=C/c1c(Cl)cccc1Cl)C(C)C | 47.8%
c1cc2cc(CNc3nc(NCC4CC4)nc4ccsc34)ccc2o1 | 76.9% (active)
CCCn1c(=O)c2c(nc3n2CCCN3Cc2ccccc2)n(C)c1=O | 33.4%
Brc1ccc(-n2nc(-c3ccccc3)n[n+]2-c2nnn[n-]2)cc1 | 49.9%
CC(C)C(NC(=O)C1=Cc2ccccc2OC1)c1cccs1 (stereo not given) | 5.93%
Cc1ccc(NC(=O)CCn2nc3ccccn3c2=O)cc1F | 57.8% (active)
CCc1cc2c(SCC(=O)C(C)(C)C)ncnc2s1 | -53%
FC(F)(F)CN1CCC(NCc2ccc(-c3ccccc3Cl)s2)C1 (stereo not given) | 26.6%
O=C(Nc1ccc(-c2nc3ccccc3o2)cc1)C1CCN(C(=O)C2CCCCO2)CC1 (stereo not given) | 34.5%
Brc1ccc(-c2ccc(C=NNC3=NCCCCC3)o2)cc1 | 92.4% (active)
Cc1ccc(-n2nc(C)c3c(=O)c(C(=O)N4c5ccccc5CC4C)c[nH]c32)cc1 (stereo not given) | 54.2% (active)
Cc1ccc(C)c(C=CC(=O)c2ccc(O)cc2)c1 | 98.6% (active)
CCOCCSc1nnc(C)c2cnn(-c3ccc(C)c(C)c3)c12 | 51.4% (active)
O=C(CSc1nnc(Cc2cccs2)n1C1CC1)N1CCOC1=O | -19.6%
CCCNc1ncnc2c1c(-c1ccccc1)cn2-c1ccccc1 | 95.8% (active)
